From PubChem BioAssay
Compounds with a hit are over-represented: about 8% of the library has one in this group of screens.
HCV inh: inhibitors of hepatitis C virus infection | Huh7.5.1 HCVcc-Cre infection, luciferase reporter, 44 h | Potency, µM (top dose mostly 41.8 µM), hits mostly inhibitors | 340,000 tested, 3.4% active | AID 651820; active = well fitted inhibition curve with a large enough effect; inconclusive = small, poorly fitted or top-dose-only effect, or another doubt; inactive = no such curve, though single readings can be large or run the other way
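After 44 h co-culture of compound, cells and HCVcc-Cre (~0.5 moi), substrate is added for 15 min at room temperature and luciferase measured over 15 sec. Cells were seeded at 1,000/well and pre-cultured 4 h.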
LASV entry inh: blocks Lassa virus binding to or entry into cells; Potency, µM (titrated, usually from 37.9 µM), actives largely listed as inhibitors; AID 540256; Lassa virus pseudotype entry inhibition, cell reporter; 300,000 tested, 1.2% active; calls by dose curve; tested in HEK293 cells; note: nearly all actives have a fitted effect of over 50% in size
FMDV inh: antivirals against foot and mouth disease virus. Potency, µM (doses to about 57.9 µM), hits mostly inhibitors. 410,000 tested, 1.2% active. AID 1159524. FMDV antiviral cell-based qHTS; calls by dose curve; tested in HEK293T cells; note: read-out not given here; nearly all actives have a fitted effect of over 45% in size
HCMV inh: human cytomegalovirus inhibition; AID 1259415; 410,000 tested, 4.5% active; HFF cells, HCMV-luciferase reporter, 72 h; active compounds read low; activity change, negative = inhibition, % at 57.5 µM; in the data active = activity change below about -60%; inconclusive = no clear call, values can overlap the other calls; inactive = above about -39%
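Compounds were evaluated in HFFs infected with an HCMV luciferase reporter virus (MOI 1 PFU/cell). Luciferase in lysates collected 72 h post infection served as the replication measure.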
Marburg entry inh: blocks Marburg virus binding to or entry into cells; Marburg virus pseudotyped entry inhibition, cell reporter; AID 540276; 300,000 tested, 1.8% active; Potency, µM (top dose mostly 37.8 µM), hits mostly inhibitors; calls by dose curve; tested in HEK293 cells
SARS PLpro yeast: blocks SARS-CoV papain-like protease in a yeast assay. AID 485353. 330,000 tested, 0.19% active. Potency, µM (titrated, usually from 32.9 µM), actives largely listed as activators. S. cerevisiae expressing SARS-CoV PLpro, growth rescue; calls by dose curve; note: nearly all actives have a fitted effect of over 55% in size
Numbers stand for hits; . = inactive; ? = inconclusive; / = no result shown; [ ] = remark or other dose.

SMILES	HCV inh	LASV entry inh	FMDV inh	HCMV inh	Marburg entry inh	SARS PLpro yeast
O=[N+]([O-])c1cc(Cl)c2cccnc2c1O	.	.	.	-73.8	?	.
O=C(NN=C1C[C@@H](O)[C@H](O)[C@H]2[C@@H]3C(=O)N(C4CCCCC4)C(=O)[C@@H]3CC[C@@H]12)OCc1ccccc1	/	/	/	/	.	/
O=c1c2ccccc2nc(-c2ccc(Cl)c(Cl)c2)n1O	.	?	.	-63	.	.
NNC(=O)C1=NN=C(C23CC4CC(CC(C4)C2)C3)C1	/	/	/	/	.	/
COc1ccc(-c2noc(CNC(=O)c3ccco3)n2)cc1	/	.	.	.	.	/
CCOC(=O)c1c(-c2ccc(OC)cc2)csc1NC(=O)CCN1CCOCC1	?	?	.	.	.	.
COc1ccccc1NC(=O)Cn1nnc(-c2ccccc2NC(=O)c2ccco2)n1	?	?	?	.	.	.
CC(C)=CCC/C(C)=C/CNC(=O)C[C@H]1C[C@H](C(=O)N2CCOCC2)[C@@]2(CCC3CCCC3)c3[nH]c4cc(CCC(=O)N(C)C)ccc4c3CCN2C1=O	11.2µM	/	?	-107.9	/	.
Cc1csc2c(=O)n(CCO)c(=O)[nH]c12	.	.	.	.	.	.
Cn1nnnc1SCc1nc2scc(-c3ccc(Cl)cc3)c2c(=O)[nH]1	?	/	.	-69.8	/	.
Cc1cc([N+](=O)[O-])ccc1NC(=O)c1ccco1	.	.	.	.	.	.
Cc1ccccc1C(=O)N1CCN(c2ccc(NC(=O)c3cccnc3)cc2)CC1	.	?	?	.	.	.
CC(C)Cn1c(SC(C)C(=O)Nc2ccc3c(c2)OCCO3)nc2ccccc2c1=O (stereo not drawn)	.	12µM	/	?	?	.
CCN(CC)CCN1c2ccccc2Sc2ccccc21	/	?	.	.	?	.
CN(Cc1ccc(Cl)c(Cl)c1)C(c1cc2ccccc2o1)c1nnnn1C(C)(C)C (stereo not drawn)	/	/	22.4µM	-77.5	/	/
O=C1CC(c2ccccc2)Sc2ccccc2N1Cc1ccc(F)cc1 (stereo not drawn)	/	/	?	.	.	/
COc1ccc(N2C(=O)/C(=C/C=C/c3ccccc3[N+](=O)[O-])C(=O)NC2=S)cc1	.	.	22.4µM	.	.	.
COCC(C)NC(=O)C1CC(c2cccc(Br)c2)=NO1 (stereo not drawn)	3.2µM	.	.	.	.	.
COc1cc(/C=N/NC(N)=S)cc(Br)c1OCc1ccccc1F	8.91µM	?	?	?	?	.
CCCCc1ccc(-n2nc3ccc(NC(=O)c4cc5ccccc5o4)cc3n2)cc1	/	.	25.1µM	-81.6	/	/
COc1ccc2c(c1)c(CC(=O)Nc1ccccc1OC)c(C)n2C(=O)c1ccc(Cl)cc1	?	.	.	.	?	.
FC(F)(F)c1cc(NC(=S)Nc2ccc3ccccc3c2)cc(C(F)(F)F)c1	/	/	/	/	.	/
O=[N+]([O-])c1ccc(-c2nc(C(Cl)Cl)c3ccccc3n2)cc1	2µM	?	.	-102	?	.
COC(=O)C1C(c2ccccc2)C(C(=O)OCc2ccco2)C1c1ccccc1 (stereo not drawn)	?	?	.	.	21µM	.
COCCCNC(=O)c1nnn2c1nc(N)c1cc(Cl)ccc12	/	/	/	.	/	/
SMILES	HCV inh	LASV entry inh	FMDV inh	HCMV inh	Marburg entry inh	SARS PLpro yeast
N#CCc1ccc(Oc2ncccn2)cc1	.	/	.	.	/	.
O=C(N/N=C/c1cn(CCOc2ccccc2)c2ccccc12)c1ccncc1	.	?	.	.	.	?
Cc1ccc(OCCNC(=O)c2cc(C3CC3)nc3c2cnn3C(C)C)cc1	12.6µM	/	.	.	/	.
Clc1cc2cccnc2c2ncccc12	2.82µM	/	.	-95.7	/	.
CCCCCCCCCn1c2c(c(=N)c3c1CCC3)CCCC2	3.2µM	4.1µM	10µM	/	?	.
COCCCOc1ccnc(CS(=O)c2nc3ccccc3[nH]2)c1C (stereo not drawn)	?	/	.	-65	/	.
COc1ccccc1OCCn1cc(/C=N/NC(=O)c2ccncc2)c2ccccc21	.	?	?	.	.	.
OCCCc1nc2ccccc2[nH]1	.	.	.	.	.	.
COc1cc(/C=C2/SC(=S)N(Cc3ccccc3)C2=O)ccc1OCC(=O)O	.	.	?	.	?	.
CCCC(c1nnnn1Cc1ccc(F)cc1)N1CCN(C)CC1 (stereo not drawn)	.	.	.	.	.	.
COc1cccc(/C=N/Nc2nnc(C)n2N)c1O	.	.	.	.	?	.
COc1cccc(/C=N/NC(N)=S)c1OCc1ccccc1Cl	?	.	?	-78.2	?	?
CC(C)CCn1nnnc1CN1CCN(c2ccc(F)cc2)CC1	.	.	.	-102.3	.	.
COc1cc(CN2CCC(C(=O)N3CCN(c4ccccc4F)CC3)CC2)ccc1O	22.4µM	.	.	.	?	.
Oc1ccc(-c2cnccn2)cc1CN1CCN(C2CCCCC2)CC1	/	/	.	/	/	/
Cc1ccc(NC(=O)Cn2nc(Cc3ccncc3)c3ccccc3c2=O)c(Cl)c1	/	.	.	-97	.	/
CCOc1ccccc1-n1nnc(S(=O)(=O)c2ccc(C)cc2)c1N	/	?	.	.	.	/
NC(=O)C1CCN(C(=O)C2CCC(=O)N(Cc3ccc(Cl)cc3)C2)CC1 (stereo not drawn)	.	.	.	.	.	/
CCOCc1cnc(C)nc1NCC(=O)c1c(C)[nH]c2cc(C)ccc12	.	.	/	-101	.	.
Cc1ccc(S(=O)(=O)c2nnn3c2nc(NCCc2ccccc2)c2sccc23)cc1	/	.	.	-65	/	/
COc1ccc(CNCCC(c2ccccc2)c2ccc(OC(C)C)cc2)cc1OC (stereo not drawn)	11µM	6.3µM	.	.	?	.
CCN(CC)S(=O)(=O)c1cccc(NC(=O)CNc2cccc(S(=O)(=O)N3CCCC3)c2)c1	2.51µM	?	.	-88.3	?	.
CCOC(=O)c1c(NC(C)=O)sc2c(OCC(O)CN(CC)CC)c(Br)ccc12 (stereo not drawn)	5.6µM	2.5µM	.	-101	11µM	.
CNC(=O)c1cccc(NC(=O)c2cc(-c3ccccc3)nc3c2cnn3C(C)C)c1	3.16µM	/	?	.	/	.
COc1ccc(C)cc1NC(=O)C1CCN(S(=O)(=O)c2cccs2)CC1	.	.	.	.	.	.
CC(C)C(=O)OC/C(O)=C(\C#N)c1nc2ccccc2[nH]1	.	.	.	-65.0	.	.
Cc1ccc(S(=O)(=O)N2CCOCC2)cc1NC(=O)COC(=O)c1ccc(Br)cc1	.	.	.	.	.	.
CC(=O)c1ccc(NC(=O)C(C)OC(=O)c2ccc(NS(=O)(=O)c3ccc(F)c(F)c3)cc2)cc1 (stereo not drawn)	12.6µM	.	.	.	.	.
O=C(CCC(=O)c1ccc(F)cc1)Nc1cccc(S(=O)(=O)Nc2cccc(Cl)c2)c1	?	?	.	?	?	.
